# Experimental data from PubChem BioAssay (NCATS).
# Inconclusive results are not listed. Where a call stands in place of a potency, no number is given. The source made the active and inactive calls. Calls come from the whole dose curve; as a rule, active = well fitted cell-killing curve with a large enough effect; inconclusive = small, poorly fitted or top-dose-only effect; inactive = flat fitted curve, though single readings scatter.
# Assay: Cell Viability - LYMP2-026 (AID 989); note: nearly all actives have a fitted effect of over 50% in size
# Details: LYMP2-026 lymphoblastoid cell viability, qHTS; series mostly up to 92.2 µM
# Text: NIH Chemical Genomics Center [NCGC]
# NIH Molecular Libraries Screening Centers Network [MLSCN]
# National Institutes of Environmental Health Sciences [NIEHS]
# National Toxicology Program [NTP]
# We have developed a 1536-well cell-based assay for quantitative high throughput screening (qHTS) against a number of cell lines to determine in vitro cytotoxicity of small molecules. This particular assay uses a human lymphoblastoid cell line (LYMP2-026) purchased from Coriell Institute for Medical Research.
# NCGC Assay Protocol Summary:
# The CellTiter-Glo luminescent cell viability assay (Promega) is a homogeneous method to measure the number of viable cells in culture. The end point readout of this assay is based on quantitation of intracellular ATP, an indicator of metabolic activity, using the luciferase reaction. Luciferase catalyzes the oxidation of beetle Luciferin to oxyluciferin and light in the presence of ATP. The luminescent signal is proportional to amount of ATP present.
# Using the CellTiter-Glo luminescent cell viability assay, the amount of cellular ATP was measured in the lymphoblastoid cell line with complete culture medium following compound treatment for 24 hours. The assay was performed in opaque white Kalypsys 1536-well plates. In the screen, tetraoctylammonium bromide was used as positive control. Library compounds were measured for their ability to cause acute toxicity in the cell line, as reflected by a decrease in intracellular ATP levels, in a concentration-dependent manner. […] AC50 values were determined from concentration-response data modeled with the standard Hill equation.
# qHTS protocol for CellTiter Glo lymphoblastoid cellular assay
# [Step] [Parameter] [Value] [Description]
# 1. Reagent; 5 uL; 2500 lymphoblastoid cells/well
# 2. Time; 5 hr; 37 C incubation
# 4. Controls; 23 nL; Tetraoctylammonium bromide 6.4pM to 92 uM
# 5. Time; 24 hr; 37 C incubation
# 6. Reagent; 5 uL; CellTiter Glo reagent
# 7. Time; 30 min; Room Temperature
# 8. Detection; Luminescence; Viewlux plate reader
# Keywords: cell viability, cytotoxicity, lymphoblastoid cell line, luminescence, NTPHTS, NTPHTS_NCGC, NIEHS, DSSTox, MLSMR, MLSCN, NIH Roadmap, qHTS, NCGC
# Potency is the fitted concentration of half-maximal effect.
row,SMILES,Potency
1,COc1cccc2c1C(=O)c1c(O)c3c(c(O)c1C2=O)C[C@@](O)(C(=O)CO)C[C@@H]3O[C@H]1C[C@H](N)[C@H](O)[C@H](C)O1,0.501 µM (active)
2,C=CCc1ccc(O)c(OC)c1,inactive
3,CC(C)(C)CC(C)(C)c1ccc(OCCOCC[N+](C)(C)Cc2ccccc2)cc1,31.6 µM (active)
4,CC/C(=C(/CC)c1ccc(O)cc1)c1ccc(O)cc1,inactive
5,CC(O)C(=O)O (stereo unspecified),inactive
6,O=C1OC(c2ccc(O)cc2)(c2ccc(O)cc2)c2ccccc21,inactive
7,CC(=O)Oc1ccc(C(c2ccc(OC(C)=O)cc2)c2ccccn2)cc1,inactive
8,Nc1ccc(C(=O)O)cc1,inactive
9,Oc1ccc(O)cc1,inactive
10,CN(C)/N=N/c1nc[nH]c1C(N)=O,inactive
11,O=C(O)CCCCC(=O)O,inactive
12,O=c1ccc2ccccc2o1,inactive
13,CCCCCCc1ccc(O)cc1O,inactive
14,NC(=NCCCCCCN=C(N)/N=C(\N)Nc1ccc(Cl)cc1)/N=C(\N)Nc1ccc(Cl)cc1,50.1 µM (active)
15,C[C@]12CC[C@@H]3c4ccc(O)cc4CC[C@H]3[C@@H]1CC[C@@H]2O,inactive
16,COC1=CC(=O)C[C@@H](C)[C@]12Oc1c(Cl)c(OC)cc(OC)c1C2=O,inactive
